Compound activity from PubChem BioAssay.
Gal4-VP16 FLuc: inhibits Gal4-VP16 luciferase reporter, ROR gamma counter-screen; AID 2546; actives 3.5% (n = 310,000); Drosophila S2 Gal4-VP16 UAS-luciferase, luminescence, 20 h; Potency, µM (highest dose often 53.6 µM), actives largely listed as inhibitors;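 further: Gal4-VP16 expression switched on by copper sulfate through the metallothionein promoter; nearly all actives have a fitted effect of over 50% in size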
ALDH1A1 block: inhibitors of human aldehyde dehydrogenase 1A1; P00352; Purified ALDH1A1, NADH fluorescence, propionaldehyde substrate; Potency, µM (highest dose often 75.3 µM), actives largely listed as inhibitors; actives 7.3% (n = 220,000); active means well fitted inhibition curve with a large enough effect, not every such curve was filed as active; inconclusive means small, poorly fitted or top-dose-only effect, or another doubt; inactive means no such curve, though single readings can be large or run the other way
RORgamma inh: blocks mouse ROR gamma transcriptional activity | P51450 | Drosophila S2 Gal4-RORgamma UAS-luciferase reporter, 20 h | Potency, µM (highest dose often 53.6 µM), most hits filed as inhibitors | actives 5.4% (n = 310,000) | AID 2551; further: nearly all actives have a fitted effect of over 60% in size
Target sequence (P51450 whole entry, looked up, the tested form may be a part): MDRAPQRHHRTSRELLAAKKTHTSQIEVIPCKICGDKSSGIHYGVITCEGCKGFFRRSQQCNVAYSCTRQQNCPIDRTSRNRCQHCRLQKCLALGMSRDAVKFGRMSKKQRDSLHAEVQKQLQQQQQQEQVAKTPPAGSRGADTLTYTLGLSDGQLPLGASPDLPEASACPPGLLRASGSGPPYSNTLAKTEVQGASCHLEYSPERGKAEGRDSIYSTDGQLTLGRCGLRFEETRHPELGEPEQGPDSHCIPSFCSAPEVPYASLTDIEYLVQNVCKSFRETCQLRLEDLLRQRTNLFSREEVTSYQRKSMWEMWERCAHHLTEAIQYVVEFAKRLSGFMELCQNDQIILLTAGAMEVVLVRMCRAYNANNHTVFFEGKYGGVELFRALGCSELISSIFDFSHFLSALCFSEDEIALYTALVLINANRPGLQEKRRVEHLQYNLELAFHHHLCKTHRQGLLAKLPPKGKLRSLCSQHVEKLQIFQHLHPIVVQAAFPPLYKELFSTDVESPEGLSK
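Stably transfected Drosophila Schneider cells are the test system, with ROR gamma fused to Gal4 and luciferase under UAS control; luminescence is read after 20 hr of 700 uM copper sulfate induction at ambient temperature.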
PLK1 PBD inh: inhibitors of human PLK1 polo-box domain binding; Potency, µM, most hits filed as inhibitors; Plk1 PBD binding of FITC phosphopeptide, fluorescence polarization; actives 2.8% (n = 360,000); P53350; further: series mostly up to about 57 µM; nearly all actives have a fitted effect of over 65% in size
Sfp inh: inhibitors of Bacillus subtilis Sfp phosphopantetheinyl transferase; Biochemical Sfp PPTase activity, qHTS; Potency, µM, most hits filed as inhibitors; actives 3.5% (n = 310,000);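 further: the enzyme is Sfp with the accession as filed and its product quenches rhodamine fluorescence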
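Fluorescence-quenching assay with 15 nM Sfp, 5 uM rhodamine-CoA and 12.5 uM BHQ-2-labelled ybbR peptide in pH 7.6 Hepes/MgCl2 buffer. Enzyme was pre-incubated with compound for 15 min at room temperature. Rate was taken from the 30-min fluorescence change (525/598 nm).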
Each line names hits and unclear results; the compound was inactive in the other large screens. In the library only some 12% were active in any assay of this set; here they are far more common. Unless noted, the call rests on the fitted dose curve; in most records, active means well fitted curve in the direction sought with a large enough effect; inconclusive means small, poorly fitted or top-dose-only effect, or another doubt; inactive means no such curve, though single readings can be large; an effect the other way counts as inactive or inconclusive.

N#CC1=C(N)SC(N)=C(C#N)C1C1CC=CCC1 (stereo not given)	Gal4-VP16 FLuc inconclusive, ALDH1A1 block inconclusive, RORgamma inh 16µM, Sfp inh 20µM
COc1cc2c3nnc(-c4ccc(F)cc4)c-3cn(Cc3ccccc3)c2cc1OC	Gal4-VP16 FLuc 7.08µM, ALDH1A1 block inconclusive, RORgamma inh 11.2µM
COc1ccc(CNc2ccc(C)c(C)c2)c(OC)c1OC	ALDH1A1 block 13µM
CCCCN=c1scc(-c2ccc3c(c2)NC(=O)CO3)n1N=C1CCCC1	ALDH1A1 block 3.2µM, PLK1 PBD inh 17µM
C[C@H](NC(=O)[C@@H]1CCCN1C(=O)[C@@H]1CCCN1C(=O)c1cccc2ccccc12)c1ccccc1	none (no result: Gal4-VP16 FLuc, ALDH1A1 block, RORgamma inh, Sfp inh)
CCCC(=O)NC(=S)Nc1ccc(N2CCOCC2)c(Cl)c1	Gal4-VP16 FLuc inconclusive, RORgamma inh 13µM
COc1ccc(CCNc2nc(-c3ccc(F)cc3)c(CC(=O)O)s2)cc1OC	PLK1 PBD inh 8.4µM, Sfp inh 35µM (no result: ALDH1A1 block)
Cc1ccc(S(=O)(=O)/N=C(\Sc2ccccc2)c2ccccc2)cc1	ALDH1A1 block inconclusive, PLK1 PBD inh inconclusive
Cc1nc2cncnc2n(-c2ccccc2)c1=O	ALDH1A1 block inconclusive (no result: PLK1 PBD inh)
CCCN1CNC(=S)N(c2ccccc2OCC)C1	Gal4-VP16 FLuc inconclusive, RORgamma inh 10µM
Cc1noc(C)c1-c1nccc(NCc2cccs2)n1	ALDH1A1 block inconclusive (no result: PLK1 PBD inh)
O=c1cnc2cncnc2n1Cc1ccc(F)cc1	ALDH1A1 block 10µM (no result: PLK1 PBD inh)
CC(=O)Nc1ccc(S(=O)(=O)N2CCN(Cc3ccccn3)CC2)cc1	ALDH1A1 block inconclusive, Sfp inh inconclusive
CCN(CC)CCNC(=O)c1ccc(NC(=O)c2ccc(-n3cncn3)c([N+](=O)[O-])c2)cc1	none (no result: Gal4-VP16 FLuc, ALDH1A1 block, RORgamma inh, Sfp inh)
C=C(C)CNC(=S)N/N=C\c1ccc2c(c1)OCO2	PLK1 PBD inh inconclusive
COC(=O)c1cc2sc(Cl)cc2n1Cc1nc(-c2cccc(C)c2)oc1C	Sfp inh inconclusive (no result: PLK1 PBD inh)
COc1ccccc1S(=O)(=O)N(C)C[C@@H]1OCc2cnnn2CCCC(=O)N([C@@H](C)CO)C[C@H]1C	none (no result: Gal4-VP16 FLuc, ALDH1A1 block, RORgamma inh, Sfp inh)
Cc1ccc(/C=C(\C#N)C(=O)NCc2ccco2)o1	ALDH1A1 block inconclusive, Sfp inh 50µM
Cc1ccc(C(=O)N/N=C\c2ccc3c(c2)OCO3)cn1	none (no result: ALDH1A1 block)
CSc1ccc(/C=C/c2ccc3cccc(O)c3n2)cc1	Gal4-VP16 FLuc inconclusive, RORgamma inh 4.5µM
CCn1c(Sc2ccc([N+](=O)[O-])cn2)nnc1-c1ccco1	Gal4-VP16 FLuc inconclusive, RORgamma inh 10µM
C/C(=N\Nc1ccc(S(N)(=O)=O)cc1[N+](=O)[O-])c1ccc2c(c1)OCO2	Gal4-VP16 FLuc 11µM, RORgamma inh inconclusive
COc1cccc2cc(/C(C)=N/Nc3nc(-c4cc(C)ccc4C)cs3)c(=O)oc12	ALDH1A1 block inconclusive, RORgamma inh 0.79µM, PLK1 PBD inh inconclusive, Sfp inh inconclusive
CCOCCc1nnc(NC(=O)C2CC(=O)N(c3ccc(OCC)cc3)C2)s1 (stereo not given)	none (no result: ALDH1A1 block)
O=c1[nH][nH]c2c(N=Cc3ccccc3O)ccc(F)c12	ALDH1A1 block 8.9µM, PLK1 PBD inh 11µM, Sfp inh 7.9µM
CCOC(=O)c1sc2nc(C)nc(N3CCN(S(=O)(=O)c4ccccc4)CC3)c2c1C	PLK1 PBD inh 24µM (no result: Gal4-VP16 FLuc, ALDH1A1 block, RORgamma inh, Sfp inh)
O=C(O)COc1ccc(CCNS(=O)(=O)c2ccccc2)s1	none (no result: ALDH1A1 block, PLK1 PBD inh)
O=[N+]([O-])c1ccccc1Nc1cccc(F)c1	none (no result: Gal4-VP16 FLuc, ALDH1A1 block, RORgamma inh, Sfp inh)
CSc1ccc(S(=O)(=O)NCc2ccccc2Cl)cc1	ALDH1A1 block inconclusive
CCOC(=O)c1c(NC(=O)Cn2nc(C(F)(F)F)cc2C)sc(C)c1C	PLK1 PBD inh 26.7µM
Oc1ccccc1/C=N/Nc1nccnc1Cl	Gal4-VP16 FLuc inconclusive, RORgamma inh 12.6µM
COc1ccccc1NC(=S)NNC(=O)c1ccc(Cl)cc1Cl	Gal4-VP16 FLuc inconclusive, ALDH1A1 block inconclusive, RORgamma inh 13µM
COC(=O)c1cc(C(=O)OC)cc(-n2c(C)cc(C=O)c2C)c1	ALDH1A1 block inconclusive
O=P(O)(O)OP(=O)(O)OP(=O)(O)O	none (no result: ALDH1A1 block, PLK1 PBD inh)
COc1ccc(-n2c(=O)c(C)nc3cncnc32)cc1	ALDH1A1 block 25.1µM (no result: PLK1 PBD inh)
CC1(C(=O)NCc2ccccc2Br)CCN1Cc1ccc(-c2ccccn2)cc1 (stereo not given)	none (no result: Gal4-VP16 FLuc, ALDH1A1 block, RORgamma inh, Sfp inh)
Cc1ccc(S(=O)(=O)C[C@@H]2OC[C@H](C(C)C)N2S(=O)(=O)c2ccc(C)cc2)cc1	none (no result: Gal4-VP16 FLuc, ALDH1A1 block, RORgamma inh, Sfp inh)
CN1/C(=C\C(=O)c2ccco2)c2ccccc2CC1(C)C	none
CCCCNC(=O)C1(C)CCN1C(=O)c1ccc(F)cc1Cl (stereo not given)	none (no result: Gal4-VP16 FLuc, ALDH1A1 block, RORgamma inh, Sfp inh)
COc1cc(C2NC(=O)NC(C)=C2C(=O)OCC2CCCCC2)ccc1O (stereo not given)	RORgamma inh inconclusive (no result: ALDH1A1 block)
CN(C)c1nc(NCc2ccccc2)nc(N/N=C/c2ccccc2F)n1	Gal4-VP16 FLuc 6.3µM, RORgamma inh 2.8µM (no result: PLK1 PBD inh)
O=C1CC(Sc2nnnn2C2CCCCC2)C(=O)N1c1ccccc1 (stereo not given)	Gal4-VP16 FLuc 5µM, ALDH1A1 block 3.5µM, RORgamma inh inconclusive, Sfp inh inconclusive
c1ccc2c(c1)CCN(c1nc3cc4c(cc3s1)OCO4)C2	ALDH1A1 block 25.1µM, PLK1 PBD inh inconclusive, Sfp inh inconclusive
NNC(=O)CS(=O)(=O)Nc1ncccn1	none (no result: Gal4-VP16 FLuc, RORgamma inh, PLK1 PBD inh, Sfp inh)
COc1ccc(NC(=O)N2CC3(CCN(C(=O)c4ccco4)CC3)C2)cc1	ALDH1A1 block 16µM (no result: PLK1 PBD inh)
CCOc1ccc(Nc2nc(Cc3nnc(SCC(=O)O)o3)cs2)cc1	ALDH1A1 block inconclusive, Sfp inh 45µM
O=C(CSc1nnc(SCc2cccc3ccccc23)s1)c1ccc2c(c1)OCO2	ALDH1A1 block 0.398µM
Cc1cccc(C)c1OCc1nc2ccccc2c(=O)n1/N=C/c1c[nH]c2ccccc12	RORgamma inh inconclusive
Nc1ccc2c(c1)-c1ccc(F)cc1C2=O	none (no result: Gal4-VP16 FLuc, ALDH1A1 block, RORgamma inh, Sfp inh)
C[C@@H](O)C(N)C(=O)O (stereo not given in full)	none (no result: ALDH1A1 block, PLK1 PBD inh)
CNc1nc(NC#N)nc(SC)n1	PLK1 PBD inh 30µM (no result: ALDH1A1 block)
COc1ccc(NC(=O)C(Cc2ccccc2)n2cccc2)cc1 (stereo not given)	RORgamma inh inconclusive (no result: ALDH1A1 block)
O=C(Nc1ccc2c(c1)CCCN2C(=O)c1cccs1)c1ccccc1	PLK1 PBD inh 21.2µM (no result: ALDH1A1 block)
Cc1nc(C)c(C(=O)NNS(=O)(=O)c2ccc3ccccc3c2)s1	Gal4-VP16 FLuc 1µM, ALDH1A1 block inconclusive, RORgamma inh inconclusive
Cc1coc2c1C(=O)C(=O)c1c-2ccc2c1CCCC2(C)C	ALDH1A1 block 20µM, PLK1 PBD inh inconclusive
COc1cc(SC)ccc1C(=O)Nc1ccc(OCC(=O)N2CCOCC2)cc1	Gal4-VP16 FLuc 11µM, RORgamma inh 10µM (no result: ALDH1A1 block)
CCN(CC)S(=O)(=O)c1ccc(C(=O)OCC(=O)Nc2ccc(-c3nc4ccc(C)cc4s3)cc2)cc1	Gal4-VP16 FLuc inconclusive, RORgamma inh 0.4µM
